Among all 52,000 compounds or so, about 4,300 (8.3%) were called active. Cut-off read from the data, not from the text of the source: active = survival mostly below about 52% (no sharp cut-off); inactive = mostly above about 56%. The entries come from a sample that favours actives as a whole.

The assay relates to DeltatarO mutant. The assay is described as follows: growth inhibition of S. aureus wild type versus tarO mutant, primary screen, teichoic acid synthesis inhibitors, RN4220, OD600 (AID 463173). As to conditions: OD600, 18 h, stronger effect = lower value, screened at 18.75 µg/mL (by protocol).
With `Cc1cccc(NC(=O)C2CCCN(c3nnc(-n4c(C)ccc4C)s3)C2)c1C` (configuration not stated), the survival is 75% (inactive).
The value for `COc1cccc(-c2ccc3c(N)c(C(=O)Nc4ccc(C)c(F)c4)sc3n2)c1` was 95% (inactive); that for `O=C(Nc1ccccc1C(F)(F)F)c1ccncc1` was 91% (inactive); that for `CCc1ccc(CNC(=O)C2CCN(C(=O)c3ccc(-n4c(C)cc5ccccc54)s3)CC2)cc1` was 70% (inactive).
The value for `Cc1ccc2cccc(NC(=O)c3ccc(-c4ccc(Cl)cc4Cl)o3)c2n1` was 67% (inactive); that for `CC(=O)c1ccc(NC(=O)c2nc(-c3ccc(C)cc3)n3c2CCCCC3)cc1` was 58% (inactive).
With `O=C(CCSCc1ccccc1Cl)N1CCN(c2ccc(F)cc2)CC1` the figure was 66% (inactive); with `COc1ccccc1CNc1ccc(-c2nc(-c3ccco3)no2)cc1[N+](=O)[O-]`, 45% (inactive).
As to `CN(C)c1ccc(-c2noc(C3CC(=O)N(c4ccc5c(c4)OCCO5)C3)n2)cc1` (configuration not stated), the survival is 92% (inactive).
The value for `O=C(CSc1nc2c([nH]c3ccccc32)c(=O)n1-c1ccccc1)N1CCCC1` was 84% (inactive).
With `Cn1c(SCc2ccc(F)cc2)nc2ccc(C(=O)NCc3cccc(Cl)c3)cc21`, the survival is 56% (active).
The value for `Cc1ccc(Cn2cccc(NC(=O)c3ccncc3)c2=O)cc1` was 101% (inactive).
The value for `O=C(COCc1cc(-c2cccs2)on1)N1CCN(c2ccccc2)CC1` was 72% (inactive).
For `Cc1ccc(Cn2c(CO)cnc2SCC(=O)Nc2ccc(C)c(Cl)c2)cc1`, the survival is -5% (active).
Consider `CC(=O)Nc1ccc2nc3c(=O)[nH]c(=O)[nH]c3nc2c1`, for which the survival is 72% (inactive).
With `Cc1c(C(=O)N(Cc2ccc(N(C)C)cc2)CC2CCCO2)oc2ccc(Br)cc12` (configuration not stated) the figure was 58% (inactive).
With `COc1ccc(Cl)cc1NC(=O)c1c(C(=O)Nc2cccc(C)c2C)sc2nc(C)cc(=O)n12` the figure was 74% (inactive).
The value for `COc1ccc(OC)c(NC(=O)CSc2c3c(nc4ccccc24)CCCC3)c1` was 93% (inactive); that for `O=C(Nc1c(C(=O)Nc2ccc(F)cc2)oc2ccccc12)c1ccccc1F` was 40% (active).
Consider `COC(=O)c1ccccc1NC(=O)CN(c1ccc(Cl)cc1)S(=O)(=O)c1ccc(OC)cc1`, for which the survival is 72% (inactive).
The value for `Cc1cccc(C(=O)Nc2ccc(OCc3cc(=O)n4ccsc4n3)cc2)c1` was 101% (inactive); that for `CCOC(=O)c1cc(OC(=O)c2cc(OC)c(OC)c(OC)c2)n(-c2ccccc2)n1` was 54% (active); that for `Cc1ccc(C)c(NC(=O)CCc2c(C)n(C)c3cc(-c4ccccc4C)nn3c2=O)c1` was 63% (inactive).
Consider `Cc1ccc(NC(=O)C(=O)NCC2(c3ccccc3)CCCC2)cc1Cl`, for which the survival is 97% (inactive).
The value for `CCc1ccc(Oc2c(C(F)(F)F)oc3c(CN4CCCC(C)C4)c(O)ccc3c2=O)cc1` (configuration not stated) was 77% (inactive); that for `O=C(Nc1ccc(Cl)cc1-c1nc2ccccc2s1)c1ccco1` was 74% (inactive); that for `CCCSc1ncc(Cl)c(C(=O)Nc2ccc(OC)cc2OC)n1` was 46% (active).
With `Cc1ccc(-c2c(CN3CCN(c4cccc(C)c4C)CC3)csc2C)cc1` the figure was 21% (active); with `N#C/C(=C\c1ccc(-c2ccc(F)cc2F)o1)c1nc2ccccc2[nH]1`, 22% (active).
The value for `N#C/C(=C\C1CC=CCC1)c1nc2ccccc2[nH]1` (configuration not stated) was 86% (inactive).
Turning to `Cc1ccc(CN(Cc2ccco2)C(=O)COc2ccccc2C)cc1`, the survival was 40% (active).
The value for `CCOC(=O)c1cnc2ccc(OC)cc2c1Nc1ccc(OCc2ccccc2Cl)cc1` was 8% (active); that for `CCN(C(=O)Cn1ncc2c(=O)oc3ccccc3c21)c1ccccc1F` was 118% (inactive).
As to `CC1=C(C)C(=O)N(c2ccccn2)C1=O`, the survival was 93% (inactive).
Take `CCC(Cc1ccccc1)NC(=O)CN1C(=O)COc2ccc(S(=O)(=O)N3CCCCCC3)cc21` (configuration not stated): the survival was 113% (inactive).
With `COc1ccc(C)cc1NC(=O)c1nnn(Cc2cccc(Br)c2)c1N` the figure was 87% (inactive); with `COCCCNC(=O)c1sc2ncccc2c1-n1cccc1`, 75% (inactive); with `COc1ccc(S(=O)(=O)NCCS(=O)(=O)N2CCN(c3ccccc3)CC2)cc1C`, 102% (inactive).
With `CCN(c1ccccc1C)S(=O)(=O)c1nnc(NC(=O)c2ccccc2C)s1` the figure was 15% (active).
In the case of `COc1ccc(C(=O)NCc2ccc3c(c2)CCN3C(=O)c2ccc(C)cc2)cc1`, the survival is 82% (inactive).
The value for `O=C(NCc1ccccc1Cl)c1ccc(Cn2c(SCc3ccccc3)nc3cccnc32)cc1` was 72% (inactive).
With `CCS(=O)(=O)c1ncc(Cl)c(C(=O)Nc2c(C(=O)Nc3cccc(C)c3)oc3ccccc23)n1` the figure was 67% (inactive); with `COc1ccc(NC(=O)Cn2c(CCC(=O)O)ccc2-c2ccccc2)cc1Cl`, 61% (inactive); with `O=C(O)c1ccc(C2Nc3ccccc3-c3nnc(SCc4ccc(Cl)cc4)nc3O2)cc1` (configuration not stated), 85% (inactive).
With `CCOc1ccc(NC(=O)CSc2ncc(S(=O)(=O)c3ccc(F)c(C)c3)c(=O)[nH]2)cc1` the figure was 58% (inactive); with `COc1cccc(C(c2sc3nc(-c4ccco4)nn3c2O)N2CCC(C)CC2)c1` (configuration not stated), 78% (inactive); with `CCc1ccc(S(=O)(=O)Nc2cc3c(cc2C)n(C)c(=O)c(=O)n3C)cc1`, 64% (inactive).
Turning to `CCCCNC(=O)c1cc2c(=O)n3cccc(C)c3nc2s1`, the survival is 150% (inactive).
For the molecule `CCOc1ccc2nc(NC(=O)c3cc(=O)c4ccc(C)cc4o3)sc2c1`, the survival is 25% (active).
Consider `CCc1nn2c(=O)cc(COC(=O)c3ccc4c(c3)OCO4)nc2s1`, for which the survival is 76% (inactive).
The value for `CCC(C(=O)N1CCN(c2cc(Cl)ccc2C)CC1)n1nc(C)n2c(cc3occc32)c1=O` (configuration not stated) was 69% (inactive).
In the case of `COc1ccc(C(=O)Nc2cc(NC(=O)c3ccco3)ccc2OC)cc1Cl`, the survival is 54% (inactive).
With `Cc1cccc(Nc2nc3nonc3nc2Nc2cccc(C)c2C)c1C` the figure was 66% (inactive); with `O=C(Cc1ccc(-c2ccccc2)cc1)NCCS(=O)(=O)N1CCN(c2ccccc2)CC1`, 122% (inactive); with `CCc1ccccc1Nc1cc(C(=O)NCc2ccc(C)cc2)c2ccccc2n1`, 69% (inactive).
The value for `COc1ccc(OC)c(NC(=O)CSc2c3c(nc4cc(Cl)ccc24)CCCC3)c1` was 86% (inactive); that for `CCOC(=O)c1ccc(NS(=O)(=O)c2cn(C)c(C)n2)cc1` was 69% (inactive); that for `O=C(C1CCN(c2ncnc3c2nc2n3CCCCC2)CC1)N1CCN(c2cccc(Cl)c2)CC1` was 64% (inactive).
In the case of `COc1cccc(C(=O)N2c3cc(C)ccc3C(C)(c3ccccc3)CC2(C)C)c1` (configuration not stated), the survival was 1% (active).
`Clc1ccc(CCNc2nc3cc(Cl)c(Cl)cc3n3cnnc23)cc1`: the survival was 91% (inactive).
The value for `[O-][n+]1onc2c1CCC1N(O)C(c3ccccc3)CC21O` (configuration not stated) was 80% (inactive); that for `COc1ccccc1NC(=O)Cn1nnc(C(=O)Nc2ccccc2Br)c1N` was 89% (inactive).

(Values after PubChem BioAssay AID463173 (ICCB-Longwood Screening Facility, Harvard Medical School, 2010).)
